Vif-A3F inh: qHTS for Inhibitors of Vif-A3F Interactions: qHTS; HeLa A3F-eYFP + Vif (tagged APOBEC3F with the HIV-1 protein that degrades it), YFP fluorescence increase; actives 0.2% (n = 390,000); Potency, µM (top dose mostly 46.1 µM), for inactives: top-dose activity, negative = active; note: potency is the fitted concentration of half-maximal effect; % of control where 0% means no effect; nearly all actives have a fitted effect of over 65% in size
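Fluorescence increase (Ex 488/Em 500-530) after overnight compound treatment at 37 deg C flags inhibition of Vif-driven A3F-eYFP loss in stable HeLa A3F-eYFP/Vif cells seeded overnight beforehand.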
MCF10A rereplic: A quantitative high throughput screen for small molecules that induce DNA re-replication in MCF 10a normal breast cells | MCF 10A DNA re-replication, Hoechst nuclear intensity, 48 h | Potency, µM (highest dose often 46.1 µM), for inactives: at the highest dose activity, positive = re-replication, hits mostly activators | actives 2.9% (n = 350,000) | AID 624296, 2012; note: potency is the fitted concentration of half-maximal effect; % of control where 0% means no effect; nearly all actives have a fitted effect of over 50% in size
IL-1B inflam inh: qHTS for Inhibitors of Inflammasome Signaling: IL-1-beta AlphaLISA Primary Screen. THP-1 LPS/ATP IL-1B secretion, AlphaLISA, 16 h; hits give low values. activity change, % at 57.5 µM. actives 4.7% (n = 360,000). AID 743279, 2014; in the data active = activity change below about -50%; inconclusive = mostly about -30% to -49%; note: % is set by controls: 0 for no effect and ±100 for the full control effect
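Secreted IL-1B measured by AlphaLISA bead assay after 16 h compound exposure of THP-1 cells; compounds (final up to 57.5 uM) added 1 h before LPS (250 ng/mL) and ATP (1.25 mM) stimulation; lower signal means less secretion.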
Vif-APOBEC3G blk: qHTS for Inhibitors of Vif-A3G Interactions: qHTS; HeLa A3G-eYFP + Vif (tagged APOBEC3G with the HIV-1 protein that degrades it), YFP fluorescence, overnight; Potency, µM (titrated, usually from 46.1 µM), inactives show at the highest dose activity, negative = active, hits mostly inhibitors; actives 0.076% (n = 410,000); AID 602310, 2012; note: potency is the fitted concentration of half-maximal effect; % is set by controls: 0 for no effect and ±100 for the full control effect; nearly all actives have a fitted effect of over 60% in size
Target sequence (Q9HC16 whole entry, looked up): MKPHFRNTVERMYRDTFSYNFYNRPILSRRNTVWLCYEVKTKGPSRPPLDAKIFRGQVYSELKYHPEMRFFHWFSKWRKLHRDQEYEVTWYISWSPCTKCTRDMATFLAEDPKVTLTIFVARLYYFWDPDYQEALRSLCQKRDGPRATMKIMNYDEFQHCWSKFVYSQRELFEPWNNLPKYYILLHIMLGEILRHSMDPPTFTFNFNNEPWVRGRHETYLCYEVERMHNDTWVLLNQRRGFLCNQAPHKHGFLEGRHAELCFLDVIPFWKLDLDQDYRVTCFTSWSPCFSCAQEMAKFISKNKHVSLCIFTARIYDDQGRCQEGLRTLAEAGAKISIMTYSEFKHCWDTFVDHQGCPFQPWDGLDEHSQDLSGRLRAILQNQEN
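HeLa cells stably expressing Vif and C-terminally eYFP-tagged A3G, seeded overnight at 37 deg C, then exposed to compound by pintool overnight at 37 deg C. Rise in yellow fluorescence (Ex 488/Em 500-530, Acumen) marks blocked Vif-driven A3G degradation.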
Giardia kill: Small Molecules that selectively kill Giardia lamblia: qHTS | Giardia lamblia trophozoite viability | activity change, % at 7.66 µM, hits read low | actives 0.15% (n = 340,000) | AID 540267, 2011; in the data active = activity change below about -80%; inconclusive = between about -30% and that limit;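 note: parasites exposed to compound for two days anaerobically before the ATP read; % is set by controls: 0 for no effect and ±100 for the full control effect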
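Media and compound were dispensed first, then trophozoites at 100 cells/well; plates sat 48 hrs at 37 deg C without oxygen before ATP luminescence reagent was added and read after 15-30 min at room temperature.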
SW480 rerep: A quantitative high throughput screen for small molecules that induce DNA re-replication in SW480 colon adenocarcinoma cells | SW480 DNA re-replication, Hoechst DNA content imaging, 48 h | Potency, µM (top dose mostly 46.1 µM), for the others: at the top dose re-replication activation, most hits filed as activators | actives 1.8% (n = 340,000) | AID 624297, 2012; note: potency is the fitted concentration of half-maximal effect; % of control where 0% means no effect; nearly all actives have a fitted effect of over 55% in size
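Per well, 250 cells were exposed to pinned compound for 48 hr. Nuclear DNA was visualised with Hoechst (40 min, 37 C) and total object intensity recorded by fluorescence scanning.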
Starred values were filed as active, the others as inactive; ? = inconclusive; . = no result given; [ ] = another dose, or the depositor's remark. Hits are enriched below; roughly 6.9% of the tested compounds scored in any of these assays. Unless noted, calls come from the whole dose curve; as a rule, active = well fitted curve in the direction sought with a large enough effect; inconclusive = small, poorly fitted or top-dose-only effect, or another doubt; inactive = no such curve, though single readings can be large; an effect the other way counts as inactive or inconclusive.

SMILES	Vif-A3F inh	MCF10A rereplic	IL-1B inflam inh	Vif-APOBEC3G blk	Giardia kill	SW480 rerep
Cc1cccc(N2CCN(c3nc4ccccc4c4nnc(C)n34)CC2)c1C	1%	.	.	2%	.	.
C[C@]12CCC(=O)C=C1CC[C@@H]1[C@@H]2CC[C@@]2(C)[C@H]1CC[C@@]21CCC(=O)O1	1%	0%	-13	4%	-27	8%
N#Cc1cccc(OCCCN2CCC(C(O)(c3ccccc3)c3ccccc3)CC2)c1	.	.	-57*	.	.	.
CCOC(=O)C1=C(C)NC2=C(C(=O)CCC2)C1c1ccc(O)c(OCC)c1 (configuration not stated)	6%	-48%	5	-1%	19	-20%
COc1cc(C2Nc3ccccc3-c3nnc(SCc4ccc(C)cc4)nc3O2)cc(OC)c1O (configuration not stated)	3%	.	.	-3%	.	.
COc1nc(OC)nc(Oc2ccc(Cl)cc2[N+](=O)[O-])n1	-4%	2%	-3	-3%	-2	-5%
O=C(c1ccccc1)c1ccc(NCCCn2ccnc2)c([N+](=O)[O-])c1	10%	25%	-74*	2%	-14	-5%
COc1ccc(Br)cc1/C=N/n1c(C)nc2ccccc2c1=O	4%	9%	-4	-3%	8	-4%
C/C(=N/NC(=O)c1ccncc1)c1ccccc1	8%	-4%	0	0%	32	-74%
Cc1[nH]c2ccccc2c1/C=C/c1nc2ccccc2c(=O)[nH]1	?	23µM*	-103*	?	-10	16µM*
COc1ccc2sc(C)[n+](C)c2c1	-29%	0%	-13	-1%	4	-15%
C/C(=N/NC(=O)c1cccs1)c1ccc(NC(=O)COc2ccc(Cl)cc2)cc1	-6%	5.2µM*	12	-2%	1	?
Cc1c(C(=O)OC2CCCCC2)[nH]c2c1C(=O)CC(c1ccc(C(C)(C)C)cc1)C2 (configuration not stated)	0%	.	.	-2%	.	.
Cc1ccc(S(=O)(=O)N2C[C@H]3n4c(=O)ccc(=O)n4C[C@H](OC(=O)Nc4cccs4)[C@@]3(O)C2)cc1	3%	.	-79*	?	.	.
COc1cc(/C=N/N=C(/N)c2nonc2N)cc(Br)c1OCc1ccccc1C	-12%	13µM*	-10	-2%	-11	1%
NS(=O)(=O)c1ccc(CCNC(=O)CSc2nc3ccccc3c(=O)n2CCN2CCOCC2)cc1	0%	4%	0	7%	-5	-2%
Cc1ccc(C)c(NC(=S)NNC(=O)c2cc3c(s2)CCC(C)C3)c1 (configuration not stated)	-8%	?	-14	0%	1	-2%
N#Cc1ccc(S(=O)(=O)N2CCN(c3nc(-c4cccs4)nc4ccccc34)CC2)cc1	.	.	.	-1%	-6	.
O=[N+]([O-])c1ccc(S(=O)Cc2ccccc2)c([N+](=O)[O-])c1 (configuration not stated)	13%	4.1µM*	-101*	-18%	2	23µM*
O=C(NCc1ccccc1)c1ccc(-c2ccc(F)c(F)c2)c2ccoc12	.	.	-72*	3%	.	.
CCc1ccc(S(=O)(=O)/N=C2\C=C(Nc3ccc(C(=O)O)cc3)C(=O)c3ccccc32)cc1	2%	4.6µM*	-99*	0%	24	9.2µM*
COc1cc(/C=C2\SC(N3CCc4ccccc4C3)=NC2=O)cc(OC)c1OC	-12%	?	-67*	0%	12	-5%
COc1cccc(Cn2c(CNC(=O)Cc3cccc(C)c3)nc3cccnc32)c1	0%	.	.	0%	.	.
CC(=O)c1ccc(NC(=S)N(C)C2CCN(C)CC2)cc1	5%	-1%	?	-1%	-14	4%
CCOC(=O)c1c(C)[nH]c(C)c1S(=O)(=O)N(C)CC(=O)Nc1ccc(C)cc1Br	-3%	.	.	0%	.	.
SMILES	Vif-A3F inh	MCF10A rereplic	IL-1B inflam inh	Vif-APOBEC3G blk	Giardia kill	SW480 rerep
O=C(Nc1ccc(Nc2ccccc2)cc1)C(Cl)Cl	3%	?	-89*	-25%	11	0%
CCc1ccc(NC(=S)N2CCC(NC(=O)c3ccccc3)CC2)cc1	-5%	18µM*	8	0%	1	0%
Cc1ccc(/C=N/NC(=O)C2COc3ccccc3O2)s1 (configuration not stated)	-25%	1.8µM*	-12	?	3	2.8µM*
Cc1ccc2c(c1)C(=O)C(=O)N2Cc1ccccc1	-7%	?	47	1%	2	?
COc1cccc(NC(=O)/C(C#N)=C/c2c(C)n(Cc3ccccc3)c3ccccc23)c1	-21%	.	.	?	.	.
Cc1ccc(-n2nc(CO)c(C(=O)NC(C)c3ccccc3)n2)cc1C (configuration not stated)	0%	.	.	2%	.	.
Cc1cccc2sc(NC(=O)C3c4ccccc4Oc4ccccc43)nc12	1%	6.5µM*	-5	3%	12	?
CCCN(CCC)CCNC(=O)c1cc2c(=O)n(CC)c3ccccc3c2s1	10%	2%	-8	3%	32	-8%
N#Cc1ccccc1NC(=O)c1ccccc1OCC(=O)Nc1ccc2c(c1)oc1ccccc12	-12%	7%	29	-23%	-7	1%
CSc1ccccc1C(=O)NCc1ccc2c(c1)OCO2	1%	-1%	-4	0%	-14	0%
Cc1nc(NC(=O)c2ccccc2)sc1-c1csc(N)n1	3%	16µM*	0	-11%	5	-1%
O=C(Cn1c(=O)n(-c2ccc(Cl)cc2)c(=O)c2sc3ccccc3c21)NC1CCCC1	-15%	.	.	-1%	.	.
CC(=O)n1nnc2ccccc21	.	.	.	3%	1	.
CCc1ccc2nc(N(CCN(C)C)C(=O)c3ccc4ccccc4c3)sc2c1	1%	10%	-54*	2%	-10	-11%
O=C(N/N=C/c1ccccc1O)C(=O)N1CCCCCC1	-7%	17%	164	2%	26	5.8µM*
BrC(/C=N/N1CCN(Cc2ccccc2)CC1)=C/c1ccccc1	5%	5%	-82*	3%	24	?
COc1cccc(/C=C2\Sc3ccc(C(=O)NCc4cccnc4)cc3N(C)C2=O)c1	-4%	?	-82*	-21%	-19	?
Cc1cccc(NC(=O)N(Cc2cc3cc(C)ccc3[nH]c2=O)CC2COCCO2)c1 (configuration not stated)	-9%	5%	-73*	-3%	-1	12%
C=C1C=C(C(F)F)n2ncc(C(=O)NCc3ccc(Cl)cc3Cl)c2N1	.	.	.	1%	.	.

From PubChem
